Measurements taken from PubChem BioAssay (EPA / NIEHS).
Activity calls are given as the source filed them. The calls were made as follows: active = hit-call score of the fitted dose curve at least 0.9, where 1 is the maximum; inactive = score below 0.9.

Assays:
[1] = APR_HepG2_NuclearSize_72hr: Apredica 72-hour HepG2 Assay for Nuclear Size (AID 2282925); conditions: high-content imaging, actives raise or lower the signal
Procedure, shortened: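 HepG2 cells were exposed to compounds at ten concentrations from 0.39 to 200 uM (duplicate, 0.5% DMSO final) for 72 hr. After fixation in 3.7% formaldehyde, nuclei were stained with Hoechst 33342 (2 ug/mL) and imaged at 20x.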

[2] = ATG_CRE_CIS: Attagene CIS-FACTORIAL HepG2 Assay for human cAMP Responsive Element (CRE) binding protein 3 (AID 2282926); conditions: HepG2 CRE cis-reporter, Attagene multiplexed mRNA; actives raise or lower the signal
Procedure, shortened: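 Transfected HepG2 were treated for 24 hours, then RNA was extracted and reporter cDNA amplified with sequence-specific primers. Labelled fragments were separated by capillary electrophoresis, and the CRE signal was fitted bidirectionally with DMSO as baseline.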

[3] = target: CCAAT/enhancer-binding protein beta (Homo sapiens) (UniProt P17676); experiment: ATG_C_EBP_CIS: Attagene CIS-FACTORIAL HepG2 Assay for human CCAAT/Enhancer Binding Protein (C/EBP) beta (AID 2282927); conditions: HepG2 Attagene cis-factorial transcription factor reporter; actives raise or lower the signal
Procedure, shortened: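 Following a 24 h incubation with test chemical, transfected HepG2 cells yielded RNA whose reporter transcripts were quantified by RT-PCR and fluorescent capillary electrophoresis, with DMSO serving as baseline for bidirectional fitting.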

[4] = ATG_CMV_CIS: Attagene CIS-FACTORIAL HepG2 Assay for human CMV (Internal Marker) (AID 2282928); conditions: HepG2 CMV promoter reporter, transcription factor profiling; actives raise or lower the signal;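 also: endpoint acts as a background internal control marker rather than a target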
Procedure, shortened: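 CMV internal-marker background readout in transiently transfected HepG2 cells bearing cis-regulated reporter units. Reporter mRNA is measured 24 h after dosing by RT-PCR and capillary electrophoresis, with bidirectional fitting against DMSO.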

[5] = target: Aryl hydrocarbon receptor (Homo sapiens) (UniProt P35869); experiment: ATG_Ahr_CIS: Attagene CIS-FACTORIAL HepG2 Assay for human Aryl Hydrocarbon Receptor (Ahr) (AID 2282930); conditions: HepG2 AhR cis-factorial reporter transcription; actives raise or lower the signal
Procedure, shortened: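 Values derive from bidirectional fitting against DMSO negative control. Underlying signal: cis-element reporter mRNA in transiently transfected HepG2, harvested 24 h post-dose and measured by RT-PCR plus capillary electrophoresis.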

[6] = ATG_AP_1_CIS: Attagene CIS-FACTORIAL HepG2 Assay for human Activator Protein 1 (AP-1) (AID 2282931); conditions: HepG2 Attagene cis-factorial AP-1 reporter mRNA; actives raise or lower the signal
Procedure, shortened: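 Endogenous transcription-factor activity in human HepG2 liver cells is read through a cis-promoter reporter transcript, sampled 24 h after dosing. Detection uses RT-PCR with capillary electrophoresis; values come from bidirectional fitting relative to DMSO.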

[7] = ATG_AP_2_CIS: Attagene CIS-FACTORIAL HepG2 Assay for human Activator Protein 2 (AP-2) (AID 2282932); conditions: HepG2 AP-2 cis-reporter, Attagene transcription factor profiling; actives raise or lower the signal
Procedure, shortened: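 HepG2 cells were transiently transfected with multiple cis-promoter reporter transcription units and dosed for 24 h. Reporter mRNA was measured by RT-PCR with capillary electrophoresis fluorescence; bidirectional fits relative to DMSO baseline.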

[8] = ATG_BRE_CIS: Attagene CIS-FACTORIAL HepG2 Assay for human Bone Morphogenetic Protein (BMP) Response Element (BRE) (AID 2282933); conditions: HepG2 BMP response element reporter, Attagene transcription factor profiling; actives raise or lower the signal
Procedure, shortened: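 A HepG2 multiplex reporter system measured inducible reporter mRNA 24 h post-dosing. Detection: RT-PCR, 6-FAM primer extension, HpaI digestion, capillary electrophoresis. Activity fitted bidirectionally relative to DMSO.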

[9] = target: Retinoic acid receptor alpha (Homo sapiens) (UniProt P10276); experiment: ATG_DR5_RAR_CIS: Attagene CIS-FACTORIAL HepG2 Assay for human Retinoic Acid Receptor Alpha (RARE), DR5 submotif (AID 2282934); conditions: HepG2 Attagene cis-factorial RARE DR5 reporter, mRNA; actives raise or lower the signal;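 as to AC50: reporter responds to endogenous RAR alpha beta and gamma in HepG2 not RARA alone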
Procedure, shortened: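 Endpoint fitted in both directions relative to DMSO as negative control. It reflects DR5 cis-element reporter mRNA induction in transiently transfected HepG2 cells, measured 24 h after dosing through RT-PCR and fluorescent capillary electrophoresis.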

[10] = target: Transcription factor E2F1 (Homo sapiens) (UniProt Q01094); experiment: ATG_E2F_CIS: Attagene CIS-FACTORIAL HepG2 Assay for human E2F Transcription Factor 1 (AID 2282935); conditions: HepG2 Attagene cis-reporter, E2F reporter RNA transcripts; actives raise or lower the signal
Procedure, shortened: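 HepG2 cells transiently transfected with multiplexed cis-element reporter units, dosed for 24 h. Reporter mRNA measured by RT-PCR, 6-FAM primer-extension labeling, HpaI digestion and capillary electrophoresis; bidirectional fit versus DMSO baseline.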

[11] = ATG_E_Box_CIS: Attagene CIS-FACTORIAL HepG2 Assay for human Enhancer Box (E-box) (AID 2282936); conditions: HepG2 E-box cis-reporter transcription, actives raise or lower the signal
Procedure, shortened: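 HepG2 cells transiently transfected with multiplexed cis-element reporter units sensing endogenous transcription factor activity; 24 h compound exposure. Reporter mRNA measured by RT-PCR, 6-FAM primer extension, HpaI digestion and capillary electrophoresis; bidirectional fit versus DMSO.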

[12] = ATG_M_61_CIS: Attagene CIS-FACTORIAL HepG2 Assay for M61 Transcription Factor (Internal Marker) (AID 2282937); conditions: HepG2 Attagene CIS-FACTORIAL M61 internal marker reporter; actives raise or lower the signal
Procedure, shortened: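 Cells were transfected with reporter units under cis-regulatory promoters, treated with chemicals for 24 h, then lysed for RNA. Reporter transcripts were quantified by RT-PCR and capillary electrophoresis, and activity was fitted bidirectionally against DMSO.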

[13] = ATG_M_19_CIS: Attagene CIS-FACTORIAL HepG2 Assay for M19 Transcription Factor (Internal Marker) (AID 2282939); conditions: HepG2 Attagene CIS-FACTORIAL M19 internal marker reporter; actives raise or lower the signal
Procedure, shortened: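 Chemical-treated HepG2 (24 h) with MRTU constructs; reporter transcripts detected by fluorescent RT-PCR fragment analysis on capillary electrophoresis. Internal background marker, DMSO as baseline.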

[14] = ATG_ERE_CIS: Attagene CIS-FACTORIAL HepG2 Assay for Estrogen Response Element (ERE) (AID 2282940); conditions: HepG2 ERE cis-reporter, Attagene RNA transcript; actives raise or lower the signal
Procedure, shortened: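 Human liver cells (HepG2) bearing transiently transfected, promoter-regulated reporter units were exposed 24 h. Reporter mRNA induction was detected by capillary electrophoresis of labelled RT-PCR products and fitted bidirectionally to DMSO.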

[15] = ATG_FoxO_CIS: Attagene CIS-FACTORIAL HepG2 Assay for human Forkhead box O (FoxO) (AID 2282943); conditions: HepG2 Attagene cis-reporter, FoxO element, mRNA; actives raise or lower the signal
Procedure, shortened: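 Values reflect reporter mRNA induction or loss in HepG2 cells 24 h post-dosing, fitted bidirectionally with DMSO as negative control and baseline. Detection used RT-PCR and fluorescence capillary electrophoresis.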

[16] = ATG_GATA_CIS: Attagene CIS-FACTORIAL HepG2 Assay for human GATA Binding Protein (AID 2282944); conditions: HepG2 GATA cis-element reporter, Attagene multiplex mRNA; actives raise or lower the signal
Procedure, shortened: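 Transfected cis-reporter HepG2 cells were treated with chemicals for 24 hours. Total RNA was then converted to cDNA, amplified with reporter-specific primers and analysed by fluorescent capillary electrophoresis, using DMSO-treated wells as baseline.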

[17] = ATG_DR4_LXR_CIS: Attagene CIS-FACTORIAL HepG2 Assay for human Liver X Receptor (LXR), DR4 submotif (AID 2282929); conditions: HepG2 Attagene DR4 cis-reporter, mRNA transcription; actives raise or lower the signal
Procedure, shortened: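 Cells were transfected with multiple reporter transcription units, exposed to chemicals for 24 hours, then lysed for RNA. Reporter mRNA induction was measured by RT-PCR with capillary electrophoresis detection and fitted in both directions relative to DMSO.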

[18] = ATG_EGR_CIS: Attagene CIS-FACTORIAL HepG2 Assay for human Early Growth Response 1 (EGR1) (AID 2282938); conditions: HepG2 Attagene CIS-FACTORIAL EGR reporter mRNA; actives raise or lower the signal
Procedure, shortened: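 Endogenous TF activity in HepG2 liver cells was gauged through cis-promoter reporter constructs transiently transfected. After 24 h dosing, reporter mRNA was quantified by RT-PCR and capillary electrophoresis, and curves fitted in both directions versus DMSO.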

[19] = ATG_Ets_CIS: Attagene CIS-FACTORIAL HepG2 Assay for human Erythroblast Transformation Specific (ETS) (AID 2282941); conditions: HepG2 ETS cis-reporter transcription, actives raise or lower the signal
Procedure, shortened: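 HepG2 cells transfected with multiple cis-regulated reporter units measuring endogenous ETS-driven transcription, 24 h after dosing. Reporter mRNA quantified by RT-PCR with capillary electrophoresis; bidirectional fit relative to DMSO.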

[20] = target: Hepatocyte nuclear factor 3-beta (Homo sapiens) (UniProt Q9Y261); experiment: ATG_FoxA2_CIS: Attagene CIS-FACTORIAL HepG2 Assay for human Forkhead box A2 (FOXA2) (AID 2282942); conditions: HepG2 cis-reporter transcription factor activity, 24 h; actives raise or lower the signal
Procedure, shortened: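 Endogenous transcription factor activity was read in HepG2 cells carrying transiently transfected cis-promoter reporter units. After 24 h dosing, reporter mRNA was quantified by RT-PCR and capillary electrophoresis, and values fitted bidirectionally versus DMSO.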

Measured: AC50

Transcription factor E2F1 (Homo sapiens), sequence (Q01094 whole entry, looked up): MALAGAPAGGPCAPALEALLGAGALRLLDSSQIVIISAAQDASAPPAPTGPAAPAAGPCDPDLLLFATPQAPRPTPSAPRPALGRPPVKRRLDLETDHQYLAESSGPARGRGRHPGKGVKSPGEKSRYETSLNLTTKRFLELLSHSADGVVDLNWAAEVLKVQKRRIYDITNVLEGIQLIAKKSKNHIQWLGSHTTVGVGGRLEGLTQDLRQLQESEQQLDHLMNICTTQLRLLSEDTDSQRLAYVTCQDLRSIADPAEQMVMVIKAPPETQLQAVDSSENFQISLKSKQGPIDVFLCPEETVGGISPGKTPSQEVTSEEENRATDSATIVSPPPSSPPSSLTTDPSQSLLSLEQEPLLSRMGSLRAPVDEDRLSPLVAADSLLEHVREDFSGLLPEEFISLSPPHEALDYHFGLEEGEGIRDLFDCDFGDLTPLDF
Hepatocyte nuclear factor 3-beta (Homo sapiens), sequence (Q9Y261 whole entry, looked up): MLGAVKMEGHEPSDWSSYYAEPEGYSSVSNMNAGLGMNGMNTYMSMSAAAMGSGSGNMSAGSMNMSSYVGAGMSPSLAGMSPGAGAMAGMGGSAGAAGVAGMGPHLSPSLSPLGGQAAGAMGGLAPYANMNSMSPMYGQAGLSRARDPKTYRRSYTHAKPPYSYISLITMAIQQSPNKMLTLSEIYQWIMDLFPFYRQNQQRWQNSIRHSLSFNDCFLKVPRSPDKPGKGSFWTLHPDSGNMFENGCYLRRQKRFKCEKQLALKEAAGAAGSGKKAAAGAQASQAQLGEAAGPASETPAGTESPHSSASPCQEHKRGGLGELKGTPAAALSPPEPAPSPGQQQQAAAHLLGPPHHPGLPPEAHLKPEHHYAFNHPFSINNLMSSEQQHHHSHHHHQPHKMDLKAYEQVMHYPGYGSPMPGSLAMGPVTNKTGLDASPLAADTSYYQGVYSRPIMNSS
Retinoic acid receptor alpha (Homo sapiens), sequence (P10276 whole entry, looked up): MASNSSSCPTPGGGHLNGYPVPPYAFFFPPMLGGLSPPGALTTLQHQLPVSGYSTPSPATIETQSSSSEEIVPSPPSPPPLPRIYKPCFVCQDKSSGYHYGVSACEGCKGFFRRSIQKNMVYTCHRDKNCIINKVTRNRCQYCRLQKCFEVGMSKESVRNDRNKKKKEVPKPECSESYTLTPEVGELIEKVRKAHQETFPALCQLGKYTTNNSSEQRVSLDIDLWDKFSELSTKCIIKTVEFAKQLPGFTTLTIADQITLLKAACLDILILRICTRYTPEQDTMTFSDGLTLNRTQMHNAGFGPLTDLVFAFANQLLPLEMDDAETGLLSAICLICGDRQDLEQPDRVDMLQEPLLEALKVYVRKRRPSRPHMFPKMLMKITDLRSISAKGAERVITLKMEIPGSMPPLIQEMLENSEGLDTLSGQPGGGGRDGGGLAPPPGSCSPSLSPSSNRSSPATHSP
Aryl hydrocarbon receptor (Homo sapiens), sequence (P35869 whole entry, looked up): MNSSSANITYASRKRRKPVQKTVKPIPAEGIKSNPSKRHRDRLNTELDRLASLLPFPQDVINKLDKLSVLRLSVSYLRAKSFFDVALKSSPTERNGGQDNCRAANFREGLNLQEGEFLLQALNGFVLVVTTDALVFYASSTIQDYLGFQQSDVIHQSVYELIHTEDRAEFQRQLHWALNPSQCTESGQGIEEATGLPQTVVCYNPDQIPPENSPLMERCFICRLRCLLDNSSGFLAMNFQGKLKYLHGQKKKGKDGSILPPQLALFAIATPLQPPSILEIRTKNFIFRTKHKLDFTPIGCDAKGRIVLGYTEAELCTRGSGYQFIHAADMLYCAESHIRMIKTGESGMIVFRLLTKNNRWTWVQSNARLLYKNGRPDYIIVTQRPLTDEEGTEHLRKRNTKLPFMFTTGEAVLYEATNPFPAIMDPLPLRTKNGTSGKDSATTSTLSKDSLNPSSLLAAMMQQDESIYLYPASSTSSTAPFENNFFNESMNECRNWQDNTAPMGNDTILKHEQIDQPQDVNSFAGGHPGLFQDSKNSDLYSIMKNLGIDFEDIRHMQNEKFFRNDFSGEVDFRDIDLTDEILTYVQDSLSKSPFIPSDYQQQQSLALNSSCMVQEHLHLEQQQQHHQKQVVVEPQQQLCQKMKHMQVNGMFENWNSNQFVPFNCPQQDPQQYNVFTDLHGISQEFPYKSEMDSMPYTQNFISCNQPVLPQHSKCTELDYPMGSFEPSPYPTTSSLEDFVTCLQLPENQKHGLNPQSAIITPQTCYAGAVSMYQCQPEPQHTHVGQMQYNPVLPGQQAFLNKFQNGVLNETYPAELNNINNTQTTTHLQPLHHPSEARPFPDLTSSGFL
CCAAT/enhancer-binding protein beta (Homo sapiens), sequence (P17676 whole entry, looked up): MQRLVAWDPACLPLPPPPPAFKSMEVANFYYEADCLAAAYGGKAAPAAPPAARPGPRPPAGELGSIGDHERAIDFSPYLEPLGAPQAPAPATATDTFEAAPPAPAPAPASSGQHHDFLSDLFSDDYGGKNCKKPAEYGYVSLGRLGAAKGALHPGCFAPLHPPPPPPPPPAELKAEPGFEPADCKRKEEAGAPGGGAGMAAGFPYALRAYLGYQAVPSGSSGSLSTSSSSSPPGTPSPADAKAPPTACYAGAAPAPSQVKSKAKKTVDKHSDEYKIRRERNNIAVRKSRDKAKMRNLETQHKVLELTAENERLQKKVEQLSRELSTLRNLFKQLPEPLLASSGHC

Cn1cc[nH]c1=S
not listed: [17] | [18] | [19] | [20]
inactive: all other assays above

CNC(C)=O
not listed: [2]
inactive: all other assays above

C=CCc1cc(S(=O)(=O)c2ccc(O)c(CC=C)c2)ccc1O
active: [1] 79.1 µM | [4] 27.9 µM | [17] 20.4 µM | [6] 23.2 µM | [8] 22.1 µM | [11] 55.6 µM | [14] 1.12 µM
not listed: [2] | [18] | [19]
inactive: all other assays above

Cc1nccn1-c1ccc(Sc2cccc(C3(C(N)=O)CCOCC3)c2)cc1
active: [3] 1.94 µM | [4] 0.93 µM | [7] 8.08 µM | [9] 1.83 µM | [19] 4.05 µM | [15] 3.15 µM
not listed: [2] | [18]
inactive: all other assays above

O=C(O)c1cccc(C(=O)O)c1
not listed: [2] | [18] | [19]
inactive: all other assays above

O=C(NO)C1(NS(=O)(=O)c2ccc(Oc3ccc(F)cc3)cc2)CCOCC1
not listed: [2] | [19]
inactive: all other assays above

CCOc1ccc2[nH]cc(C(=O)NCc3ccccc3)c(=O)c2n1
active: [5] 4.77 µM
not listed: [2]
inactive: all other assays above
